# The supplement of paper PMC8253809
# Key:
# Test in all cases: growth inhibition (% activity, log2 RLU normalised to DMSO / staurosporine); higher = more growth inhibition
# Conditions in all cases: 33 µM
# DIPGX29 = tested on: DIPGX29 (H3.3 K27M diffuse intrinsic pontine glioma line)
# Outline: (§1)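 For each approved drug, the growth-inhibition value is the replicate median of per-plate normalised CellTiter-Glo data. Luminescence was log2-transformed and expressed as % activity between solvent and positive control wells. Drugs were applied in triplicate at a single final concentration of about 33 μM for 7 days at 37 °C, 5% CO2 to pHGG cell lines and H9-derived neural stem cells.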
# DIPGX37 = tested on: DIPGX37 (H3.3 K27M diffuse intrinsic pontine glioma line)
# Outline: as §1
# DIPGX7 = tested on: DIPGX7 (H3.3 K27M diffuse intrinsic pontine glioma line)
# Outline: as §1
# DIPGX9 = tested on: DIPGX9 (diffuse intrinsic pontine glioma line)
# Outline: as §1
# HGGX39 = tested on: HGGX39 (paediatric high-grade glioma line)
# Outline: as §1
# HGGX6 = tested on: HGGX6 (H3.3 G34R paediatric high-grade glioma line)
# Outline: as §1
# HNSC = tested on: HNSC
# Outline: as §1
# SUDIPGIV = tested on: SUDIPGIV (diffuse intrinsic pontine glioma line)
# Outline: as §1
# SUDIPGVI = tested on: SUDIPGVI (diffuse intrinsic pontine glioma line)
# Outline: as §1
# SUDIPGXIII = tested on: SUDIPGXIII (diffuse intrinsic pontine glioma line)
# Outline: as §1
Compound,growth inhibition (DIPGX29) [%],growth inhibition (DIPGX37) [%],growth inhibition (DIPGX7) [%],growth inhibition (DIPGX9) [%],growth inhibition (HGGX39) [%],growth inhibition (HGGX6) [%],growth inhibition (HNSC) [%],growth inhibition (SUDIPGIV) [%],growth inhibition (SUDIPGVI) [%],growth inhibition (SUDIPGXIII) [%]
OC[C@H]1O[C@H](O[C@]2(CCl)O[C@H](CCl)[C@@H](O)[C@@H]2O)[C@H](O)[C@@H](O)[C@H]1Cl,-2.41,-0.64,-2.77,-3.01,-2.1,-2.77,-5.57,-0.426,-3.09,0.882
c1cc(CN2CCCNCCNCCCNCC2)ccc1CN1CCCNCCNCCCNCC1,1.86,3.43,1.65,2.55,4.18,5.37,11.8,12.5,5.04,3.18
O=C(Nc1c(Cl)cncc1Cl)c1ccc(OC(F)F)c(OCC2CC2)c1,2.05,4.42,2.92,2.71,4.08,2.51,2.92,7.2,6.56,-0.978
CCC(C)(C)c1ccc(CC(C)CN2C[C@@H](C)O[C@@H](C)C2)cc1 (stereo not given in full),9.06,6.3,36.9,0.0137,15.3,11.1,8.57,11.7,-11.5,-7.54
CN1CCN(c2c(F)cc3c(=O)c(C(=O)O)cn4c3c2OCN4C)CC1,0.647,0.371,3.3,2.03,2.92,3.21,2.71,1.21,4.19,-0.0388
O=S(=O)(O)c1cc(O)ccc1O,-4.18,-4.39,-0.642,-3.41,-5.27,-3.97,13.9,-3.95,-12.4,1.53
C[C@]12CC[C@@H]3c4ccc(O)cc4CC[C@H]3[C@@H]1C[C@@H](O)[C@@H]2O,-2.64,-2.04,-1.85,-3.27,-3.05,-3.15,1.55,-0.339,-10.4,1.55
CCC[C@H](NC(=O)[C@@H]1[C@H]2CCC[C@H]2CN1C(=O)[C@@H](NC(=O)[C@@H](NC(=O)c1cnccn1)C1CCCCC1)C(C)(C)C)C(=O)C(=O)NC1CC1,0.654,1.66,1.2,1.41,1.74,2.24,3.02,0.139,1.78,-0.0315
O=C(NC[C@H]1CN(c2ccc(N3CCOCC3=O)cc2)C(=O)O1)c1ccc(Cl)s1,-0.891,0.377,-0.155,-1.03,0.0326,0.545,0.606,3.01,-0.593,1.19
O=C1O[C@H]([C@@H](O)CO)C([O-])=C1O.[Na+],-5.78,-2.29,-0.532,-4,-3.28,-5.19,6.78,-3.14,-6.63,2.95
CC1=C(C(=O)O)N2C(=O)[C@@H](NC(=O)[C@H](N)c3ccccc3)[C@H]2SC1,-0.253,0.936,6.97,-1.35,3.87,0.198,-2.54,-1.66,-13.3,2.38
CC(=O)OCC(=O)NCCCOc1cccc(CN2CCCCC2)c1,-1.28,1.04,-1.47,-0.989,-1.44,0.942,-4.85,-2.05,-0.427,-1.04
CC(C)NCC(O)c1cc(O)cc(O)c1 (stereo not given),-0.101,1.67,1.75,1.82,2.87,-1.68,27.3,2.27,-0.181,-0.215
O=C(CCCN1CCC(O)(c2ccc(Cl)cc2)CC1)c1ccc(F)cc1,0.532,0.49,2.11,2.82,5.5,1.74,2.33,2.23,0.854,1.18
Cc1cccc(Nc2ccccc2C(=O)O)c1C,-4,-1.52,3.05,-3.62,-3.34,-4.45,9.87,-8.08,-6.14,-0.652
CN(C)CCC(c1ccc(Br)cc1)c1ccccn1 (stereo not given),-0.2,1.72,0.687,0.118,1.57,-1.76,4.12,-0.116,-0.379,1.63
CCc1cccc2c3c([nH]c12)C(CC)(CC(=O)O)OCC3 (stereo not given),1.41,0.479,3.29,0.48,2.3,0.44,2.88,-3.78,1.87,1.77
CCOc1nc2cccc(C(=O)OC(C)OC(=O)OC3CCCCC3)c2n1Cc1ccc(-c2ccccc2-c2nn[nH]n2)cc1 (stereo not given),-1.79,-1.28,-1.84,-0.119,-0.661,0.0529,-2.55,-3.13,-3.95,-0.781
Cc1cc(C)nc(NS(=O)(=O)c2ccc(N)cc2)n1,-2.92,0.0741,-1.22,-1.22,-1.68,-2.24,4.45,-1.47,-1.67,0.778
O=C(O)c1cc(/N=N/c2ccc(O)c(C(=O)O)c2)ccc1O,-0.786,0.929,0.432,0.755,1.33,0.125,11.3,-0.724,-2.65,0.343
Clc1ccc(C(Cn2ccnc2)OCc2ccsc2Cl)c(Cl)c1 (stereo not given),4.62,-2.6,2.82,4.52,8.15,7.53,4.99,13.7,2.98,5.65

Compound,growth inhibition (DIPGX29) [%],growth inhibition (DIPGX37) [%],growth inhibition (DIPGX7) [%],growth inhibition (DIPGX9) [%],growth inhibition (HGGX39) [%],growth inhibition (HGGX6) [%],growth inhibition (HNSC) [%],growth inhibition (SUDIPGIV) [%],growth inhibition (SUDIPGVI) [%],growth inhibition (SUDIPGXIII) [%]
COC(c1ccccc1)(c1ccccc1)[C@H](Oc1nc(C)cc(C)n1)C(=O)O,1.89,2.75,1.17,0.496,2.43,1.67,1.25,-2.2,2.3,-15.1
NC(=O)OCC(COC(N)=O)c1ccccc1,1.09,2.98,1.52,0.912,0.666,0.329,2.74,0.15,2.19,1.32
CC1OC(n2cc(F)c(=O)[nH]c2=O)C(O)C1O (stereo not given),-0.415,1.44,-1.58,1.19,-0.346,1.76,-0.812,2.36,0.29,1.21
O=C(NC(Cc1cc(=O)[nH]c2ccccc12)C(=O)O)c1ccc(Cl)cc1 (stereo not given),0.575,0.0807,-1.26,0.987,0.192,0.202,-1.11,-0.753,0.645,0.24
NS(=O)(=O)c1cc2c(cc1Cl)N=CNS2(=O)=O,-2.49,-1.85,0.251,-2.53,-3.41,-3.61,-4.62,-3.95,-5.67,0.373
CCN(CC)CCNC(=O)c1c(C)[nH]c(/C=C2\C(=O)Nc3ccc(F)cc32)c1C,25.8,6.19,11.1,7.94,7.9,20.3,71.3,-3.41,3.36,-4.08
COC(=O)N[C@H](C(=O)N[C@@H](Cc1ccccc1)[C@@H](O)CN(Cc1ccc(-c2ccccn2)cc1)NC(=O)[C@@H](NC(=O)OC)C(C)(C)C)C(C)(C)C,-2.79,-2.21,1.19,-1.97,-2.26,-3.15,-5.7,-0.315,-14.4,0.413
CCC[C@H](N[C@@H](C)C(=O)N1[C@H](C(=O)O)C[C@@H]2CCCC[C@@H]21)C(=O)OCC,1.9,3.94,2.49,2.02,2.66,2.59,0.292,0.563,1.95,0.674
Cc1cnc(C(=O)NCCc2ccc(S(=O)(=O)NC(=O)NC3CCCCC3)cc2)cn1,0.556,2.29,1.52,0.701,1.35,1.61,0.478,0.461,1.46,0.0328
CCOC(=O)[C@H](CCc1ccccc1)N[C@H]1CCCN2CCC[C@@H](C(=O)O)N2C1=O,2.06,3.84,3.15,2.7,2.78,1.01,9.63,0.443,4.92,-0.861
CN1CCN(CCCN2c3ccccc3Sc3ccc(C(F)(F)F)cc32)CC1,14.9,0.958,12.3,0.94,7.39,8.55,9.67,4.53,-3.52,0.946
CCCNC(C)C(=O)Nc1c(C)csc1C(=O)OC (stereo not given),0.453,0.894,1.5,-0.444,3.43,1.44,5.64,0.331,2.98,-0.525
c1cnc2cc3c(cc2n1)[C@@H]1CNC[C@H]3C1,1.18,-2.8,1.78,0.684,0.561,1.15,0.349,-0.44,-0.35,-1.07
NC(=O)N1c2ccccc2C=Cc2ccccc21,-0.706,3.98,0.653,1.56,1.28,0.945,2.65,0.457,1.8,-0.0848
CCOc1ccc2nc3cc(N)ccc3c(N)c2c1,-0.121,2.61,2.68,3.22,-1.26,1.77,2.09,1.88,-0.000958,1.33
CCOC(=O)[C@H](CCc1ccccc1)N[C@@H](C)C(=O)N1Cc2ccccc2C[C@H]1C(=O)O,1.41,1.99,3.28,3.18,5.5,3.4,5.54,3.99,0.712,0.247
CC[C@H](C)C(=O)O[C@H]1C[C@@H](C)C=C2C=C[C@H](C)[C@H](CC[C@@H]3C[C@@H](O)CC(=O)O3)[C@H]21,6.68,-1.93,8.58,5.72,16.2,10.8,51.5,18.1,-6.1,-0.657
Nc1nc(Cl)nc2c1ncn2[C@@H]1O[C@H](CO)[C@@H](O)[C@@H]1F,14.6,9.43,17.6,43.6,20,12.5,64.4,45,2.3,14.3
Cn1ccnc1S,-2.03,-0.808,-1.31,-0.195,-0.799,-0.968,-4.2,-2.69,-1.6,-8.17
COc1cc(C(=O)NC2CCCNC2)cc(OC)c1OC (stereo not given),0.123,2,0.49,0.203,2.37,-3.35,6.28,1.23,0.918,-1.95
CCCCNc1ccc(C(=O)OCCN(C)C)cc1,-1.31,-0.907,0.627,-0.979,5.11,4.5,0.385,-0.481,-2.2,1.02
